# The list is not random: actives were taken first. Their share in the collection is about 2.4%.
# ClpP mod – qHTS Assay for Activators of ClpP; Potency, µM (series often up to 57.5 µM), without a hit: at the highest dose activity change, negative = active; 340,000 compounds, 1.9% hits; purified B. subtilis ClpP, FRET peptide cleavage, 20 min; ATP-dependent Clp protease proteolytic subunit (Bacillus subtilis (strain 168)), P80244; active means well fitted falling curve with a large enough effect; inconclusive means small, poorly fitted or top-dose-only effect; inactive means no such curve, though single readings can be large or run the other way; further: the source files actives as falling curves though it sought activators and does not explain the sign; nearly all actives have a fitted effect of over 65% in size
#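 Purified B. subtilis ClpP, 10 microg/mL final in Tris/HCl pH8 with KCl, BSA, glycerol and Tween-20, cleaved an Abz/nitrotyrosine-quenched decapeptide. Fluorescence (ex 320, em 430) was read at 0 and 20 min at room temperature. Delta was normalized to 5.8 microM ADEP and DMSO/no-enzyme controls.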
# TDP1 block – TDP1 (human) enzyme inhibition; Q9NUW8; 350,000 compounds, 0.28% hits; recombinant TDP1, AlphaScreen DNA substrate cleavage; Potency, µM (doses to about 130 µM), for the others: at the highest dose activity change, negative = inhibition, hits mostly inhibitors; active means well fitted curve in the direction sought with a large enough effect; inconclusive means small, poorly fitted or top-dose-only effect, or another doubt; inactive means no such curve, though single readings can be large; an effect the other way counts as inactive or inconclusive; further: on the % scale 0 is the no-effect control and ±100 the full control effect; nearly all actives have a fitted effect of over 40% in size
#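 Signal: AlphaScreen proximity between streptavidin donor and anti-FITC acceptor beads on intact substrate. Reaction: Tdp1 1 nM, substrate 15 nM final, 5 min RT after 15 min compound preincubation.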
# Rango dissoc inh – inhibitors of RanGTP-induced Rango-importin beta complex dissociation. Biochemical FRET Rango-importin beta, RanGTP-induced dissociation. AID 540253. 340,000 compounds, 0.071% hits. Potency, µM (doses to about 46.1 µM), for the others: top-dose activity change, negative = inhibition; further: % of control where 0% means no effect; nearly all actives have a fitted effect of over 45% in size
#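 FRET read at 45 min, room temperature: inhibitors block the CFP/YFP signal rise when RanGTP (0.6 uM Ran, 2 mM GTP, 0.2 uM RCC1) frees Rango (0.1 uM) from importin beta (0.25 uM). Pre-read after 5 min compound exposure flags interference.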
# TSG101-PTAP inh – blocks PTAP/TSG101 interaction to inhibit HIV-1 budding; Fluorescence polarization, FITC-PTAP peptide / Tsg101 binding; Potency, µM (series often up to 115 µM), inactives show top-dose activity change, negative = inhibition, hits mostly inhibitors; AID 493005; 340,000 tested, under 10 active; active means well fitted inhibition curve with a large enough effect in the main read-out, with a control signal flat, not every such curve was filed as active; inconclusive means small, poorly fitted or top-dose-only effect, or effect the other way, or a change in a side signal; inactive means no such curve, though single readings can be large or run the other way; further: % of control where 0% means no effect
#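 Fluorescence polarization binding of Tsg101 binding domain (10 uM final) to FITC-labeled PTAP peptide (50 nM final) in HEPES pH 7.5 buffer with NaCl, Tween 20, EDTA, TCEP. Compounds added before peptide; binding 20 min at RT.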
# 12-LOX inh – ALOX12 (human) lipoxygenase inhibition. P18054. purified 12hLO, xylenol orange hydroperoxide absorbance. Potency, µM (top dose mostly 108 µM), without a hit: top-dose activity change, negative = inhibition, actives largely listed as inhibitors. 580,000 compounds, 1.1% hits; active means well fitted curve in the direction sought with a large enough effect; inconclusive means small, poorly fitted or top-dose-only effect, or another doubt; inactive means no such curve, though single readings can be large; an effect the other way counts as inactive or inconclusive; further: on the % scale 0 is the no-effect control and ±100 the full control effect
# Target sequence (P18054 whole entry, looked up): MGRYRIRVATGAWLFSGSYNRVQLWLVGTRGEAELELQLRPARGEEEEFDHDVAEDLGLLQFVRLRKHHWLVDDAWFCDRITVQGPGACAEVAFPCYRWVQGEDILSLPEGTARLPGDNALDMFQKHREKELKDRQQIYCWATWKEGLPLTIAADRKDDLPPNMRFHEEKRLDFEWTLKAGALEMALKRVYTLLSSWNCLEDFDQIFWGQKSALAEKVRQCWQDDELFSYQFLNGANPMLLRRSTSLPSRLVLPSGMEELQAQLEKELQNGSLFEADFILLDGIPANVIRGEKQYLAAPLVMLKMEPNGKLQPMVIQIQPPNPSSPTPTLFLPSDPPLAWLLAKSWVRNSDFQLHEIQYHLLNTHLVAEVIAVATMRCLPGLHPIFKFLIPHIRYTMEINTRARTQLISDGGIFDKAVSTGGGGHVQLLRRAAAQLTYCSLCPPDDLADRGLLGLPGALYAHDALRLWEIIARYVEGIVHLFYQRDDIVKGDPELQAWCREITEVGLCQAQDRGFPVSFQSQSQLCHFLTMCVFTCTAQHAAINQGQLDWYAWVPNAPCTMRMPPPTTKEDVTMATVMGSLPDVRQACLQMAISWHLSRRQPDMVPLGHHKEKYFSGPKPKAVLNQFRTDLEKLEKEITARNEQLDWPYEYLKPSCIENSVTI
#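 Hydroperoxide product was detected by ferrous iron/xylenol orange as the 573 to 405 nm absorbance ratio. Arachidonic acid at 40 uM (final) was turned over for 30 min at room temperature by 150 nM human 12hLO, pH 7.0 Hepes buffer, after 15 min compound preincubation.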
# Rango complex inh – prevents formation of the Rango-importin beta complex. 340,000 compounds, 0.031% hits. AID 540263. Potency, µM (top dose mostly 92.2 µM), inactives show at the highest dose inhibition of complex formation. Q14974. Rango CFP/YFP FRET sensor + importin beta, 45 min;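 further: 0% = DMSO wells and 100% = buffer wells lacking importin beta; nearly all actives have a fitted effect of over 15% in size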
#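 FRET biosensor (snurportin 1 IBB flanked by EYFP and cerulean), 50 nM, with compound 5 min, then 0.125 microM importin beta in PBS, 1 mM DTT, 0.02% Tween-20, 0.1% BSA. CFP/YFP ratio read after 45 min at room temperature; pre-read flags interference.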
# Starred values were filed as active, the others as inactive; i = inactive; u = inconclusive; x = no result given; [ ] = another dose, or the depositor's remark. Unless noted, the call rests on the fitted dose curve. Potency means the concentration at half of the fitted maximal effect.
SMILES,ClpP mod,TDP1 block,Rango dissoc inh,TSG101-PTAP inh,12-LOX inh,Rango complex inh
COc1cc(/C=N/N(C)C)cc(Br)c1O,x,1%,8%,-5%,-6%,4%
CCc1nc2ccccc2n1CCCCOc1ccccc1C,2%,-3%,x,x,40µM*,x
CCOC(=O)N1CCN(c2ncnc3c2[nH]c2ccc(OC)cc23)CC1,25µM*,4%,-13%,-9%,-23%,-2%
COc1ccccc1CO/N=C/c1cccn1-c1nccc(N(C)C)c1C#N,1%,2%,4%,3%,65%,-1%
Cc1cccc(N(CC(=O)Nc2cccc3ccccc23)S(C)(=O)=O)c1C,x,x,x,x,-32%,x
Cn1cc(/C=C2/SC(=O)N(CC(=O)Nc3ccc4c(c3)OCO4)C2=O)c2ccccc21,-3%,-2%,u,1%,u,u
Nc1nc2c(s1)C(c1cc(Cl)ccc1F)CC(=O)N2 (stereo unspecified),x,x,x,x,35µM*,x
CS(=O)(=O)N1CCN(c2ccccc2NC(=O)c2ccc(-c3ccc(Br)cc3)o2)CC1,32µM*,2%,-11%,-1%,-5%,0%
OCc1ccc(-c2nc(C3CCOC3)nn2C2CCCCC2)cc1 (stereo unspecified),x,x,x,x,18%,x
CCCNc1c(NS(=O)(=O)c2ccc(F)c(C)c2)c(=O)oc2ccccc12,x,x,x,x,-13%,x
O=C(N1CCSCC1)C1(c2ccc(Cl)cc2)CCOCC1,x,x,x,x,-4%[6.33 µM],x
Cc1cc(C)nc(-n2nc(C)c(Oc3ccccc3O)c2C)n1,28µM*,0%,-4%,-3%,6%,2%
CCc1ccccc1NC(=O)C1CC1,x,x,x,x,0.79µM*,x
CC(=O)C1=C(O)C(=O)N(c2ccccn2)C1c1ccccc1[N+](=O)[O-] (stereo unspecified),x,x,6%,-2%,14µM*,-2%
O=C(NC(=S)Nc1cccc(NC(=S)NC(=O)c2ccccc2)c1)c1ccccc1,x,x,-8%,-6%,14µM*,u
COc1cc(CCN(C(C)=O)C2C(=O)Nc3ccccc3N=C2c2ccc3c(c2)OCO3)cc(OC)c1 (stereo unspecified),-2%,x,x,x,2µM*,x
CCc1cccc2c(C(=O)COC(=O)c3nccnc3N)c[nH]c12,28µM*,x,-15%,2%,1%,-3%
C[n+]1cccc(C(=O)NCC2CCCO2)c1 (stereo unspecified),-15%,3%,8%,3%,16µM*,-2%
COc1cc2cc(CN(C(=O)NC3CCCCC3)C3CCCC3)c(=O)[nH]c2cc1OC,25µM*,6%,2%,-2%,1%,1%
O=C(CSc1cccc2cccnc12)OCC(=O)c1ccccc1,25µM*,6%,-1%,-4%,-6%,0%
CC(C)CC(=O)N1CCCC(Cc2nc(C3CCOCC3)no2)C1 (stereo unspecified),x,x,x,x,45%,x
CCN(CC)CCNc1ccnc2cc(Cl)ccc12,32µM*,0%,0%,-8%,-1%,0%
Cc1cc(C)c2nc(N3C(=O)C(O)=C(C(=O)c4ccco4)C3c3ccc(O)cc3)sc2c1 (stereo unspecified),0%,5%,26µM*,-6%,25µM*,u
Cc1cc(C(=O)COc2ccccc2C(N)=O)c(C)n1C1CC1,0%,8%,-13%,-6%,-7%,1%
Cc1c(NC(=O)COC(=O)c2ccc[nH]c2=O)c(=O)n(-c2ccccc2)n1C,18µM*,3%,2%,0%,u,-1%
SMILES,ClpP mod,TDP1 block,Rango dissoc inh,TSG101-PTAP inh,12-LOX inh,Rango complex inh
CCCOc1ccc(OCC(=O)Nc2ccc3oc(C)nc3c2)cc1,x,x,x,x,23%,x
C[C@@H]1CN([C@H](C)CO)C(=O)c2cc(/C=C/c3ccccc3)cnc2O[C@H]1CN(C)C(=O)NC1CCCCC1,4%,x,x,x,0%,x
CCOC(=O)c1cc(-c2ccco2)nc2c1c(C)nn2-c1ccccc1Cl,x,x,x,x,32µM*,x
O=C1C(N2CCN(S(=O)(=O)c3ccccc3)CC2)CCN1Cc1ccccn1 (stereo unspecified),x,x,x,x,68%,x
COC(=O)[C@H](CC(C)C)N(Cc1cn(CC2CCCCC2)nn1)S(=O)(=O)c1ccc(F)cc1Br,x,x,x,x,10µM*,x
O=C(c1ccc(Cl)cc1)N1CC2(CCN(C3COC3)C2)Cc2ccccc21 (stereo unspecified),x,x,x,x,40µM*,x
CC/C(=N\NC(=S)Nc1cc(C)ccc1C)c1ccc(OC(F)F)cc1,1%,9%,0%,-6%,32µM*,0%
CCOc1ccc2nc(NCCNC(=O)C3CC3)c(C)cc2c1,40µM*,1%,-12%,-3%,4%[57.4 µM],1%
O=C(NC[C@H]1Cn2ccnc2CO1)C1CCCC1,x,x,x,x,59%[176 µM],x
CC(=O)Oc1cc(OC(C)=O)c2c(C)c(CC(=O)NC(C)c3ccccc3)c(=O)oc2c1 (stereo unspecified),x,x,x,x,-19%,x
CC1CC(C)CN(C(=O)COC(=O)/C=C/c2ccco2)C1 (stereo unspecified),-1%,22µM*,2%,-1%,179%,-2%
O=C(CC1CCCN(c2cn[nH]c(=O)c2)C1)NCc1ccc(F)cc1F (stereo unspecified),x,x,x,x,47%,x
Cc1cc(NC(=O)C2CCCCC2)ccc1NC(=O)c1ccccc1Cl,16µM*,4%,4%,-2%,-18%,0%
CC(=O)c1cccc(NC(=S)NC(=O)c2ccccc2Cl)c1,1%,3%,-5%,0%,-21%,-2%
Cc1ccc(Cn2c(SCc3ccc(C(=O)O)cc3)nc3cccnc32)cc1,28µM*,-1%,x,x,-11%,x
CCNC(=O)/C(C#N)=C/c1c(N2CC(C)OC(C)C2)nc2ccccn2c1=O (stereo unspecified),-16%,-3%,-23%,1%,u,u
